Measurements published in PubChem BioAssay AID2216 (Broad Institute, 2009).
Hit rate of the full screen: of about 300,000 compounds, about 3,300 (1.1%) were called active. Another 6% or so got no clear call; they are omitted. The full list was thinned out, with actives kept by preference. A number with no mark means an inactive call.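 The calls were made as follows: active = more than half of the replicate wells show a fall in the fluorescence ratio signal beyond about 16% (limit read from the data, passing the limit was not always enough); inconclusive = exactly half of the replicate wells pass the set limit; inactive = fewer than half of replicates pass the limit.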

system: Ran GTPase (GTP-bound) - importin-beta complex; experiment: inhibitors of RanGTP-importin-beta interaction, primary screen, biochemical, FRET, CFP-Ran, YFP-importin-beta, homogeneous (AID 2216); conditions: cell-free CFP-Ran/YFP-importin-beta FRET ratio; hits give high values; concentration not given here;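 also: 0% = DMSO wells and 100% = Ran loaded with GDP instead of GTP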

SMILES	inhibition
CCOCCCNC(=O)c1cc2c(=O)n3ccccc3nc2s1	-3.33%
COCCN1C2=C(COC(C)(C)C2)C(=S)NC1c1ccccc1 (stereo not given)	18.1% (active)
COc1ccc(C(=O)Nc2cccc(NC(=O)c3ccc(OC)cc3OC)n2)c(OC)c1	3.03%
CN(CC(=O)NCc1cccnc1)S(=O)(=O)c1cc(Cl)ccc1Cl	4.66%
Cc1cc(NC(=O)COc2ccc(Cl)cc2Cl)n(CCC#N)n1	0.324%
Cc1sc(NC(=O)c2ccc3ncsc3c2)c(C(N)=O)c1C	7.92%
C/C(=N/OC(=O)c1c(-c2c(F)cccc2Cl)noc1C)c1cnccn1	-0.76%
Cn1c2ccccc2n2c(=O)c(=O)n(CC(=O)c3ccc(F)cc3)nc12	23.2% (active)
CC(=O)Oc1ccc2c(C)c(CC(C)O)c(=O)oc2c1 (stereo not given)	10%
COc1ccc(C(=O)Cc2cnn(-c3ccccc3)c2)c(O)c1	17.5% (active)
CCCC(=O)N1CCc2[nH]c3ccccc3c2C1	29% (active)
Cc1cc(NC(C)C)n2c(nc3ccccc32)c1C#N	-3.25%
CCOC(=O)c1cc(NC(=O)c2cccnc2)ccn1	-2.83%
O=S(=O)(Nc1ccc(O)c2ccccc12)c1ccc(OC(F)(F)F)cc1	2.4%
CCN1C(=O)/C(=c2\s/c(=C3\Sc4ccccc4N3C)c(=O)n2C)N(C)C1=S	1.12%
CCOc1ccc(N2CC(C(=O)NCc3ccccn3)CC2=O)cc1 (stereo not given)	-1.93%
COc1ccc(N=Nc2ccc(O)c(P(=O)(c3ccccc3)c3ccccc3)c2)cc1	-0.168%
CCN(CC(=O)Nc1cccc(S(=O)(=O)N2CCCCC2)c1)Cc1ccccc1	16.2% (active)
CCOC(=O)c1cc2ccccc2n1CC(=O)c1ccccc1	-1.27%
CCC(=O)OCCNc1nc(-c2ccccc2)nc2ccccc12	-0.305%

SMILES	inhibition
Cc1cc(C)c2c3c(sc2n1)C(c1ccccc1)C(C#N)=C(N)O3 (stereo not given)	14.9%
Cc1cccn2c(=O)c3cc(C(=O)N4COCC4(C)C)n(C)c3nc12	-4.28%
O=C(COC(=O)/C=C/c1ccc(OC(F)F)cc1)NC1CCCCC1	-7.27%
CC(=O)c1cc(C#N)c(SCC(=O)C(C)(C)C)nc1C	-3.56%
COc1ccc(-c2cc3ccc(OCc4nn[nH]n4)cc3oc2=O)cc1	-0.255%
COC(=O)COc1ccc2c(c1C)O/C(=C\c1ccco1)C2=O	47.4% (active)
CCN(CC(=O)Nc1c(F)cccc1F)C(=O)C1CCC1	0.154%
Fc1ccccc1COc1cccc2cccnc12	1.44%
O=C(CNS(=O)(=O)c1ccccc1)N1CCN(C(=O)c2ccco2)CC1	1.51%
CSCCC(NC(=O)COc1ccccc1)C(=O)OCCOc1ccc(F)cc1 (stereo not given)	6.76%
CCn1c2ccccc2c2cc(NC(=O)C/C(C)=N/NC(=O)c3ccccc3N)ccc21	-6.36%
CCCC(C)c1nnc(NC(=O)C2CC(=O)N(c3ccc(OCC)cc3)C2)s1 (stereo not given)	18.4% (active)
CC(C)N(C(=O)Cn1cc(S(=O)(=O)CC(=O)N2CCOCC2)c2ccccc21)C(C)C	2.93%
COCCNc1nc2nonc2nc1N1CCCC1c1nccs1 (stereo not given)	24.9% (active)
O=C(Nc1ccc2sc3ccccc3c(=O)c2c1)c1ccccc1Cl	97.7% (active)
COc1cccc(/C=C2\C=C(c3ccc(C)cc3)OC2=O)c1OC(C)=O	20.6% (active)
CCCCn1c(N)c(N(CCOC)C(=O)c2sc3ccccc3c2Cl)c(=O)[nH]c1=O	7.27%
CC(C)(C)OC(=O)NNc1c2ccccc2nc2ccccc12	45.2% (active)
Cc1ccc(NC(=O)CSCC(=O)Nc2sccc2C#N)cc1	-2.13%
Fc1ccc(CNc2nc3ccccc3n3nnnc23)cc1	28.7% (active)

SMILES	inhibition
Cc1cc(/C=N/Nc2ccc([N+](=O)[O-])cn2)c(C)n1-c1cccc(C(=O)O)c1	-1.11%
Cc1ccc2nc(N3CCN(C(=O)c4ccco4)CC3)sc2c1	-2.41%
CCOc1ccc(NC(=O)COc2ccc(C(=O)N3CCC(C(N)=O)CC3)cc2OC)cc1	1.65%
Cc1ccc2c(C)c(C(=O)N3CCN(c4ccncc4)CC3)oc2c1C	1.96%
CN(C(=O)c1cc2c(=O)n3ccccc3nc2s1)C1CCCCC1	2.4%
COc1ccc(Nc2ncnc3sc(C)cc23)cc1	-4.52%
COc1ccc2c(CN3CCN(S(=O)(=O)c4cccs4)CC3)cc(=O)oc2c1	-2.73%
Cc1cccn2c(=O)nc(SCC(=O)NCc3ccccc3Cl)nc12	-2.28%
COc1ccc2oc(C(=O)N(CC(C)C)C3CCS(=O)(=O)C3)c(C)c2c1 (stereo not given)	-2.12%
CCc1ccc(C(=O)COC(=O)c2ccco2)cc1	-1.46%
Cc1cc(C)c2nc(SCCC#N)nc(C)c2c1	4.53%
Cn1c(SCC(=O)c2ccc(F)cc2)nnc1-c1ccccn1	8.68%
O=C(NC(Cc1ccccc1)C(=O)N1CCCC(C(F)(F)F)C1)c1ccccc1 (stereo not given)	-0.899%
COc1ccccc1/C=C/C1=NC(=C\N(C)C)/C(=O)O1	37% (active)
COc1ccccc1C(=O)NC(=O)COC(=O)c1ccco1	1.31%
O=C(Nc1ccccc1N1CCCC1)c1ccc(F)c(S(=O)(=O)N2CCOCC2)c1	1.55%
O=C(NCCSc1ncc(-c2ccccc2)[nH]1)c1ccco1	3.47%
O=C(CSC(=S)N1CCOCC1)c1ccccc1	0.663%
O=C(c1ccc(F)cc1)N1CCC(C(=O)N2CCN(S(=O)(=O)c3ccccc3Br)CC2)CC1	4.17%
CCCCN1C(N)=NC[C@@H]1CC1CCCCC1	0.418%
